Source: PubChem
Compounds with a hit are over-represented: about 2.2% of the library has one in this group of screens.
Shn3 inh set2 = reduction of Shn3 3'UTR firefly luciferase signal, primary screen, Schnurri-3 inhibitor project, cell-based, Clone20 osteoblasts, set 2; Clone20 osteoblast Shn3 3'UTR firefly luciferase, 24 h; AID 588674, 2011; inhibition, % at 12.5 µM; actives 0.52% (n = 360,000);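 active means mean inhibition of at least 75% with every replicate also reaching 75%; inconclusive means mean inhibition at least 75% but some replicate below; inactive means mean inhibition below 75%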;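 further: 0% = median of neutral control wells and 100% = pilot-screen positive control compound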
PfHsp90 set2 = growth inhibition of PfHsp90-expressing yeast, primary screen, antimalarial PfHsp90 inhibitor project, S. cerevisiae, BacTiter-Glo luminescence, single point, set 2; BacTiter-Glo ATP, 48 h; yeast lacking PDR1 and PDR3 efflux regulators; inhibition, % at 9.4 µM; actives 0.32% (n = 310,000);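 active means every replicate shows inhibition above about 80%, whatever the replicate mean, limit read from the data; inconclusive means mean inhibition reaches the set limit but some replicate falls short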;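 further: 0% = DMSO neutral controls and 100% = 20 µM radicicol positive controls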
CSC inhib = cancer stem cell viability inhibitors, primary screen, luminescence | inhibition, % at 7.5 µM | actives 1.1% (n = 300,000) | AID 2717, 2010 | cancer stem cell-like cells viability; in the data active means inhibition above about 75%; inconclusive means no clear call, values can overlap the other calls; tested in HMLE shEcad cells
Calb FLC = C. albicans growth inhibition with fluconazole, primary screen, CaCi-2 strain, Alamar Blue fluorescence; AID 1979, 2009; growth inhibition, % (concentration not given with the values); C. albicans CaCi-2 (fluconazole-resistant clinical isolate) + fluconazole, 48 h; actives 0.57% (n = 300,000);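 active means growth inhibition above about 58% in most replicates, limit read from the data, passing the limit was not always enough; inconclusive means exactly half the replicates above a set limit; inactive means most replicates below a set limit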;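 further: all wells also contain fluconazole at 8 µg/ml as a sub-toxic cotreatment; 0% = median of DMSO wells and 100% = median of geldanamycin control wells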
Beta cell apopt = inhibitors of cytokine-induced beta cell apoptosis, primary screen, luminescence. INS-1E cytokine-induced death, ATP luminescence, 48 h; percent of positive-control rescue, neutral wells zero. protection from apoptosis, % (test concentration not listed). actives 0.8% (n = 300,000). AID 435005, 2010;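 active means Every replicate reaches about 75%, or at least half do and their mean reaches it too, limit read from the data; inconclusive means At least half of replicates reach the limit but their mean does not; inactive means Under half of replicates reach the limit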;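 further: 0% = cytokine-treated negative control wells and 100% = positive control rescue; higher means more ATP so stronger rescue from cytokine killing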
Active calls of the source: *; ? = inconclusive; . = no result given.

SMILES	Shn3 inh set2	PfHsp90 set2	CSC inhib	Calb FLC	Beta cell apopt
COc1ccc2c(c1)C(=O)[C@@H](O)[C@H](c1ccc(OC)c(Br)c1)O2	27	17	-27	-15	77*
O=C(NNC(=O)c1cccc(S(=O)(=O)N2CCCCC2)c1)c1ccccc1	-4	.	-11	.	-1
O=C(CCl)Nc1c(C(=O)Nc2ccc3c(c2)OCCO3)oc2ccccc12	95*	-2	36	13	14
CC1CN(C(=O)CCC(=O)N2CCN(c3cccc(C(F)(F)F)c3)CC2)c2ccccc2O1 (configuration not stated)	16	5	21	5	9
Cc1ccc(C(=O)/C=C/c2ccccc2[N+](=O)[O-])cc1	-52	12	9	-7	-11
CC1(C)CC[C@]2(C(=O)O)CC[C@]3(C)C(=CC[C@@H]4[C@@]5(C)CC[C@H](O[C@@H]6O[C@H](C(=O)O)[C@@H](O)[C@H](O[C@@H]7OC[C@H](O)[C@H](O)[C@H]7O)[C@H]6O)C(C)(C)[C@@H]5CC[C@]43C)[C@@H]2C1	71	108*	99*	.	109*
CC(CCc1ccccc1)NC(=O)Cc1ccc(Br)cc1 (configuration not stated)	-8	-6	-8	-4	1
CC(=NNC(=S)N1CCCCCC1)c1cccc2cccnc12	?	7	.	.	.
O=C1NC2(CCC3(CC2)OCCO3)NN1c1ccccc1	9	-2	2	120*	2
CN(C)S(=O)(=O)c1ccc(-c2csc(N/N=C/c3ccco3)n2)cc1	34	7	20	5	20
NCCNC[C@@H]1COC2(CCCCCCCCCCC2)O1	-4	13	-8	-10	-15
CCOc1ccccc1N1CCN(CC(O)COC2CCCc3ccccc32)CC1 (configuration not stated)	-5	-4	-1	83*	3
O=C(Nc1ccccc1)Nc1nnc(CSCc2ccccc2Cl)s1	5	-9	.	7	-2
CC(=O)N1c2ccc(S(=O)(=O)N3CCCC3)cc2CC1C(=O)NCc1ccc(N(C)C)cc1 (configuration not stated)	5	16	9	35	-3
COc1cc2ccccc2cc1C(=O)NNC(=O)c1ccccc1O	19	.	13	95*	7
O=C(NC(c1ccccc1)c1cc(Cl)c2cccnc2c1O)c1cccnc1 (configuration not stated)	.	.	102*	92*	81*
COc1ccc(CCN2C(=O)CSC2=Nc2ccc(C(C)C)cc2)cc1OC	82	-6	13	7	32
Cc1c(CCOC(=O)C23CC4CC(CC(C)(C4)C2)C3)sc[n+]1Cc1ccccc1	29	.	31	101*	34
O=[N+]([O-])c1ccc(N=NN(CCO)CCO)cc1	-7	11	5	-5	-2
Cc1cc(-c2ccc(S(=O)(=O)N3CCN(c4cccc(C)c4C)CC3)s2)on1	21	9	37	2	-3
CS(=O)(=O)N1CCN(c2ccccc2NC(=O)c2ccc(-c3ccc(Cl)cc3Cl)o2)CC1	2	-13	-8	4	21
COc1ccc(/C=C2\CCC(C3CCCC3)C2=O)cc1 (configuration not stated)	-20	20	-3	-5	-4
CCCCCCc1cc2cc(S(=O)(=O)c3ccc(C)cc3)c(=O)oc2cc1O	11	7	89*	4	0
C=CCn1c(SCCC)nc2sc3c(c2c1=O)CCc1ccccc1-3	-7	30	83*	8	6
CCOC(=O)C(Cc1c[nH]c2ccc([N+](=O)[O-])cc12)(NC(C)=O)C(=O)OCC	11	-12	.	.	.
SMILES	Shn3 inh set2	PfHsp90 set2	CSC inhib	Calb FLC	Beta cell apopt
C=C1/C=C(\C)[C@](C)(O)C[C@H](O)CC(=O)[C@H](O)[C@@H](O)[C@H](C)C[C@H](C)OC(=O)/C(C)=C/CC/C=C/[C@@H]2O[C@H]2C[C@H](C)C1	.	.	.	.	92*
CC(C)(C)OC(=O)NCCCC[C@@H](C(=O)NCCCCCCCCCCC(=O)N1CCN(C(=O)OC(C)(C)C)CC1)n1cc(CCO)nn1	63	6	-28	3	21
CCn1c(-c2ccc(C)cc2)nn(CC(=O)NCCc2ccccc2)c1=S	70	12	19	3	127*
CCCCCCCCCC[N+](C)(C)CC/C=C1/c2ccccc2Sc2ccc(Cl)cc21	87*	106*	106*	?	91*
O=c1oc2cc(O)ccc2cc1S(=O)(=O)c1ccccc1	-26	8	6	2	-9
COc1ccc(O)c(/C=N/NC(=O)c2cccc(N3CCCC3=O)c2)c1	69	-14	.	-7	94*
Cc1cc(C)n(-c2nc3ccccc3c(=O)n2OCC#N)n1	70	-34	41	81*	84*
CCOc1ccc(NC(=S)NCc2cccnc2)cc1	-8	0	-11	4	-2
Cc1cc(NCc2ccccn2)n2nc(C)c(-c3ccccc3)c2n1	40	8	5	5	42
CCOc1ccc(OCC(=O)N(CCC2=CCCCC2)c2c(N)n(Cc3ccccc3)c(=O)[nH]c2=O)cc1	82	1	76*	-3	.
CC1=NN(c2nc(N)nc(/C(C#N)=C/c3ccc([N+](=O)[O-])o3)n2)C(C)(C)C1	98*	8	.	.	.
CN(C)CCCN(C(=O)c1cc(-c2cccs2)nc2ccccc12)c1nc2ccc(F)cc2s1	8	.	103*	-6	6
Cc1cc(SC#N)cc(C)c1NC(=O)CCl	-3	-38	30	-9	1
CCOC(=O)c1ccc(S(=O)(=O)N2CCN(CCc3ccncc3)CC2)cc1	8	-1	-6	.	1
O=C(Nc1ccc(Oc2ccc(NC(=O)Nc3ccc([N+](=O)[O-])cc3)cc2)cc1)Nc1ccc([N+](=O)[O-])cc1	82	5	50	-7	110*
COC(=O)C(Cc1cccc(C)n1)(c1ccccc1)c1ccccc1	18	26	11	-17	6
O=C(CN1C(=O)CSc2ccc(S(=O)(=O)N3CCCCC3)cc21)NCc1ccccc1Cl	6	-11	-7	-3	7
Cc1ccc(-c2nc(N/N=C/c3cccc([N+](=O)[O-])c3)c3ccccc3n2)cc1	-22	-27	62	-4	0
COc1ccc(-c2cc(C(=O)NNC(=S)NC(=O)c3c(-c4ccccc4)noc3C)[nH]n2)cc1	6	-26	23	81*	11
O=C1C=CC(=O)N1c1ccc(Nc2ccccc2)cc1	-13	126*	.	.	.
c1ccc(CC2CCN(C3=Nc4cccc5cccc3c45)CC2)cc1	1	-26	?	86*	0
Cc1nc(-c2cccnc2)sc1C(=O)N/N=C/c1ccccc1Cl	-21	-5	4	0	10
